# The source made the active and inactive calls.
# What was measured:
# [1] = system: Human papillomavirus type 1a protein E7 (residues 44-93); assay: HPV1a E7 fragment binders on microarrays, primary screen, biochemical, small-molecule microarray, residues 44-93, 635 nm fluorescence (AID 1108); conditions: small-molecule microarray binding, fluorescence 635 nm; higher = more signal;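 further: E7 fragment applied at 1 µg/mL in TBST for 1 h at 4 C; score combines spot fluorescence with its signal to noise ratio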
# [2] = modulators of HCV replicon luciferase signal, primary screen, HCV replication inhibitor project, Huh7 cells, luciferase reporter (AID 1109); conditions: 48 h, higher = more signal;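 further: huh7 hepatoma cells harbouring a luciferase neomycin HCV replicon reporter; luciferase luminescence as measure of HCV replicon replication; test concentration not given here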
# [3] = target: Left-right determination factor 2 (Homo sapiens) (UniProt O00292); assay: LEFTY2 binders on small-molecule microarrays, primary screen, biochemical, small-molecule microarray, 635 nm fluorescence scan (AID 1110); conditions: LEFTY2 binding, higher = more signal
# [4] = target: Calmodulin-1 (Homo sapiens) (UniProt P0DP23); assay: CALM1 binders on microarrays, EGTA buffer, profiling panel, biochemical, small-molecule microarray, Cy5-labelled CALM1 (AID 1111); conditions: Cy5-CALM1 binding fluorescence, higher = more signal;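 further: labelled calmodulin applied in Tris saline Tween buffer holding calcium plus EGTA and DTT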
# [5] = target: Calmodulin-1 (Homo sapiens) (UniProt P0DP23); assay: calcium-bound CALM1 binders on microarrays, profiling panel, artefact control for SMM control-protein annotation, biochemical, small-molecule microarray, Cy5-labelled CALM1, plus calcium (AID 1112); conditions: Cy5-CALM1 binding fluorescence, higher = more signal;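 further: score merges spot fluorescence with signal to noise from triplicate slides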
# [6] = small-molecule microarray binders of probe aWnt5a, primary screen, biochemical, biotinylated probe, 635/667 nm fluorescence (AID 1113); conditions: higher = more signal;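 further: score merges 667 nm fluorescence intensity with signal-to-noise per printed feature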
# [7] = small-molecule microarray binders of probe aShh, primary screen, biochemical, biotinylated probe, 635/667 nm fluorescence (AID 1114); conditions: higher = more signal;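 further: probe is biotin-labelled aShh protein from a stem cell growth factor screen; measures binding of labelled protein to compounds printed on the slide; score merges feature fluorescence at 667 nm with signal-to-noise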
# [8] = small-molecule microarray binders of probe aNog, primary screen, biochemical, biotinylated probe, 635/667 nm fluorescence (AID 1115); conditions: higher = more signal;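 further: probe is biotinylated aNog protein used at 0.15 µg/mL for 1 h at 4 C; z-score combines 667 nm fluorescence of each spot with its signal to noise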
# [9] = target: Torsin-1A-interacting protein 1 (Homo sapiens) (UniProt Q5JTV8); assay: LAP1 binders from COS7 cell lysate, primary screen, small-molecule microarray, 635/667 nm fluorescence (AID 1116); conditions: COS7-hLAP1 lysate binding, 635 nm fluorescence, higher = more signal
# [10] = target: Alpha-bungarotoxin (Bungarus multicinctus) (UniProt P60615); assay: alpha-bungarotoxin binders on microarray, profiling panel, artefact control for SMM control protein annotation, biochemical, small-molecule microarray, Alexa647 label, 635/667 nm fluorescence (AID 1117); conditions: alpha-BTX-A647 binding fluorescence, higher = more signal
# Albumin (Bos taurus) = Albumin (Bos taurus) (UniProt P02769); assay: bovine serum albumin binders on microarray, profiling panel, artefact control for SMM control protein annotation, biochemical, small-molecule microarray, Alexa647 label, 635/667 nm fluorescence (AID 1118); conditions: BSA-A647 binding, fluorescence 635 nm, higher = more signal;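 further: score merges 667 nm emission intensity and signal-to-noise per printed compound spot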
# [11] = small-molecule microarray binders of probe aXIP, primary screen, biochemical, NeuroSMM set, 635/667 nm fluorescence (AID 1119); conditions: higher = more signal, called active from +8 up or from −8 down;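 further: probe is the protein aXip251-270 applied at 1 µg/mL to compound-printed slides; binding of probe to printed compounds measured as 667 nm fluorescence plus signal to noise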
# [12] = small-molecule binders of probe aNOTCH3, primary screen, biochemical, small-molecule microarray, 635/667 nm fluorescence (AID 1120); conditions: higher = more signal;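 further: probe is a biotin-tagged antibody raised against NOTCH3 rather than NOTCH3 protein; score merges spot fluorescence near 667 nm with spot signal to noise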
# [13] = small-molecule binders of probe aNOTCH2, primary screen, biochemical, small-molecule microarray, 635/667 nm fluorescence (AID 1121); conditions: higher = more signal;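 further: score merges feature fluorescence read at 667 nm with its signal to noise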
# [14] = target: Carbonic anhydrase 2 (Homo sapiens) (UniProt P00918); assay: CAII small-molecule binders, profiling panel, biochemical, small-molecule microarray, Alexa647-labelled CAII (AID 1122); conditions: CAII-A647 binding fluorescence, higher = more signal
# [15] = COS7 lysate on small-molecule microarray, probe aHis, 635 nm (AID 1123); conditions: COS7 cell lysate, fluorescence, higher = more signal;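 further: z-score combines 667nm fluorescence intensity with signal-to-noise per printed compound spot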
# [16] = compound binding in COS7 lysate, probe aLAP1, primary screen, cell lysate, small-molecule microarray (AID 1124); conditions: probe aLAP1, fluorescence, higher = more signal;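 further: lysate comes from COS7 cells expressing LAP1 and is applied at 0.3 µg/mL; score merges spot fluorescence near 667 nm with signal-to-noise over triplicate slides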
# Sam68 (KHDRBS1) = assay: Sam68 small-molecule binders, primary screen, biochemical, small-molecule microarray, 635 nm fluorescence (AID 1125); conditions: small-molecule microarray binding, higher = more signal;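 further: score merges 667 nm channel intensity with signal to noise over triplicate slides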
# [17] = system: Chordin-like protein 2 (CHRDL2); assay: CHRDL2 small-molecule binders, primary screen, biochemical, small-molecule microarray, 635 nm fluorescence (AID 1126); conditions: small-molecule microarray binding, fluorescence 635 nm; higher = more signal;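 further: printed compound slides probed with Chrdl2 protein at 4 µg/mL for 1 h at 4 C; score merges 667 nm emission intensity with signal to noise over three replicate slides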
# [18] = target: Concanavalin-A (Canavalia ensiformis) (UniProt P02866); assay: ConA small-molecule binders, primary screen, artefact control for SMM control protein annotation, biochemical, small-molecule microarray, Alexa647 label, 635 nm (AID 1127); conditions: ConA-A647 binding fluorescence, higher = more signal;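 further: z combines 667 nm emission intensity with signal-to-noise across three replicate slides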
# Chain of Concanavalin-A (Canavalia ensiformis) (P02866 whole entry, looked up): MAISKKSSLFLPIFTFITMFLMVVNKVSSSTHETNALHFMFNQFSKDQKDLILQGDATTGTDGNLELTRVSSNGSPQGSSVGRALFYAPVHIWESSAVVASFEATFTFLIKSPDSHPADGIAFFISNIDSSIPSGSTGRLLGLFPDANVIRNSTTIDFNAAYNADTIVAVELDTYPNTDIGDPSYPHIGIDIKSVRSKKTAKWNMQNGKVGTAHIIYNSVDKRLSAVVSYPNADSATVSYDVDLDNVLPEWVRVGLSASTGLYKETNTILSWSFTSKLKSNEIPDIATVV
# Chain of Albumin (Bos taurus) (P02769 whole entry, looked up): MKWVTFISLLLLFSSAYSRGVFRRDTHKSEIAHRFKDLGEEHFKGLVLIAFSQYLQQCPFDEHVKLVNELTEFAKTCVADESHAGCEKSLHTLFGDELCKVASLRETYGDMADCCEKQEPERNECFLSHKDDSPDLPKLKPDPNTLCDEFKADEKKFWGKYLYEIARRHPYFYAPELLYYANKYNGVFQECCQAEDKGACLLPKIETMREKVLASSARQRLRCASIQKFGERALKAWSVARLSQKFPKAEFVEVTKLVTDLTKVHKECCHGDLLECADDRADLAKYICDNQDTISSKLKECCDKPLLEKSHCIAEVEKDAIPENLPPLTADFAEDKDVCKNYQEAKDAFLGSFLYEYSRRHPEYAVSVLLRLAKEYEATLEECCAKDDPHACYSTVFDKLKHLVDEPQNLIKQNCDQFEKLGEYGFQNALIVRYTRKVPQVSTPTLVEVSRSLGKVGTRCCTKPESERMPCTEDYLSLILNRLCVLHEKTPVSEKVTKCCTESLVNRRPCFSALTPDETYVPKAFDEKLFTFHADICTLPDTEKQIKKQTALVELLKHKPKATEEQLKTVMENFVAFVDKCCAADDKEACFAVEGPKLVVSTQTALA
# Chain of Alpha-bungarotoxin (Bungarus multicinctus) (P60615 whole entry, looked up): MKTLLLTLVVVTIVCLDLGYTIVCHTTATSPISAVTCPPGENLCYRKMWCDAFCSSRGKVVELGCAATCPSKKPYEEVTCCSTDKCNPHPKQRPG
# Chain of Left-right determination factor 2 (Homo sapiens) (O00292 whole entry, looked up): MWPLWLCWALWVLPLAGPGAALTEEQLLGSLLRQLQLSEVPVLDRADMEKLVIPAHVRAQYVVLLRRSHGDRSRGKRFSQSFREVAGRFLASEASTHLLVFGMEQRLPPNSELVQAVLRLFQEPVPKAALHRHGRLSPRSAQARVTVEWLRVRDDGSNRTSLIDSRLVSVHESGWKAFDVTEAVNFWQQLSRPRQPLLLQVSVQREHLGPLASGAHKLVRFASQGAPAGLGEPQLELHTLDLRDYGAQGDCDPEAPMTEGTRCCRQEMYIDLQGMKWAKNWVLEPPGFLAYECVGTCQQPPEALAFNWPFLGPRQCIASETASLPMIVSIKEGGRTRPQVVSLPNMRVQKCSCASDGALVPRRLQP
# Chain of Torsin-1A-interacting protein 1 (Homo sapiens) (Q5JTV8 whole entry, looked up): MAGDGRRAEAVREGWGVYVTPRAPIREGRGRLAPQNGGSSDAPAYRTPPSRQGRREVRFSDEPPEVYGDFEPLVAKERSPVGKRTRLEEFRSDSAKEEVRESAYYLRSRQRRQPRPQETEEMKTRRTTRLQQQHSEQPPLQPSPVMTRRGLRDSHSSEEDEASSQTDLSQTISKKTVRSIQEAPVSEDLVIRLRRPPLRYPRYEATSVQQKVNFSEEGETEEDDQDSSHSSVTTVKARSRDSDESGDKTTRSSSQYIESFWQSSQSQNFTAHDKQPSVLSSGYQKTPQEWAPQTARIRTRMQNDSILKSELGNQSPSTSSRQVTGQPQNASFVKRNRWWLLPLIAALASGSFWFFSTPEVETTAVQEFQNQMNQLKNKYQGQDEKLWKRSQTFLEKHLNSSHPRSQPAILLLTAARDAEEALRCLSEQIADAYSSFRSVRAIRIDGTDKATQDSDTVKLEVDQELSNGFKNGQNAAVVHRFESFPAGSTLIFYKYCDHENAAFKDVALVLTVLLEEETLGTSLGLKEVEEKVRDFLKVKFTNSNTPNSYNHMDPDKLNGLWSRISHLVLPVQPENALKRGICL
SMILES,composite z-score [1],z-score [2],composite z-score [3],composite z-score [4],composite z-score [5],composite z-score [6],composite z-score [7],composite z-score [8],composite z-score [9],composite z-score [10],composite z-score (Albumin (Bos taurus)),composite Z-score [11],composite z-score [12],composite z-score [13],composite z-score [14],composite z-score [15],composite z-score [16],composite z-score (Sam68 (KHDRBS1)),composite z-score [17],composite z-score [18]
CC(C)c1ccc(NN2C(C(O)c3ccco3)C=CC3C(=O)N(c4ccccc4)C(=O)C32)cc1 (stereo not given),0.729,3.21,0.183,2.07,0.941,0.0629,0.279,1.47,0.93,2.69,0.488,0.204 (inactive),0.133,0.124,0.762,2.18,0.219,1.14,-0.394,1.17
C=CC[C@]1(C(=O)N(C)C)N=C(c2ccc(OCCCO)cc2)O[C@H]1c1ccccc1N=[N+]=[N-],1.4,-0.277,-0.406,2.27,0.116,0.0559,0.158,-0.0009,0.959,2.03,1.07,0.298 (inactive),0.266,0.0805,0.489,2.81,0.55,1.3,-0.811,0.877
O=C1NC(=O)C2C1C=CC(C(O)c1cc(C(F)(F)F)cc(C(F)(F)F)c1)N2Nc1ccc(Cl)cc1Cl (stereo not given),-0.158,-0.99,-0.256,1.91,1.29,-0.0405,0.431,0.676,1.86,0.526,0.839,0.809 (inactive),0.0833,-0.0703,0.583,2.45,0.554,-0.163,-0.464,-0.415
COc1ccc([Si](C)(C)[C@H]2[C@H](CCn3cc(CCO)nn3)O[C@@]3(C(=O)N(Cc4ccc(N5C(=O)c6cccc7cccc5c67)cc4)c4ccccc43)[C@@H]2C)cc1,1.4,-5.13,0.691,0.778,0.487,-0.117,0.0121,0.298,0.537,1.08,0.627,-0.777 (inactive),0.0996,-0.14,0.345,1.04,0.303,1.29,0.628,0.962
NC(=O)N1C(=O)C2C(C1=O)C1C=C(CCCO)C2C(c2cccs2)N1Cc1cc2c(cc1Br)OCO2 (stereo not given),0.183,0.199,-0.451,1.03,0.25,-0.0685,0.147,0.244,0.333,1.23,0.429,-0.483 (inactive),-0.0328,-0.12,0.757,1.04,-0.0752,0.234,-0.663,0.827
CC(C)(C)OC(=O)CC[C@]1(C(=O)O)N=C(c2ccc(OCCCO)cc2)O[C@H]1c1ccccc1,0.138,-0.733,-0.369,0.76,1.05,-0.096,-0.0769,-0.172,0.0522,0.574,0.419,-0.179 (inactive),0.318,-0.203,0.808,0.787,0.448,-0.612,-0.556,0.206
C=CC1c2cc(O)c(OC)cc2CCN1Cc1sc2ccccc2c1Cl (stereo not given),1.38,-1.78,0.0792,0.248,0.237,-0.107,0.0796,-0.0132,0.47,1.47,0.854,-0.967 (inactive),0.177,-0.0772,0.79,1.46,0.381,0.807,0.575,0.859
COCCCNC(=O)[C@]1(Cc2ccccc2N=[N+]=[N-])N=C(c2ccc(OCCCO)cc2)O[C@@H]1c1ccccc1N=[N+]=[N-],1.43,-3.31,-0.282,1.72,0.785,0.14,0.0556,-0.312,-0.0819,0.955,0.99,0.0401 (inactive),0.0348,-0.0372,0.666,2.33,-0.0886,1.3,-0.502,1.09
C=C(/C(=C/C[C@@H](OC(=O)c1ccncc1)c1ccc(OCCO)cc1)c1cc(C(=O)OC)ccc1OC)C(C)C,1.38,-1.88,-0.0398,0.356,-0.252,-0.0721,-0.138,-0.45,0.637,0.249,0.277,0.443 (inactive),0.157,-0.124,0.269,1.06,-0.017,1.14,-0.0737,0.695
C=C[C@@H](COC(C)=O)NS(=O)(=O)c1ccc(Br)cc1,0.487,-0.178,0.219,-0.271,-0.144,-0.0478,-0.0643,-0.538,-0.0651,0.225,-0.0541,0.486 (inactive),-0.0728,-0.0859,0.28,0.151,-0.0973,0.597,0.0699,0.205
COC1(C)CN(Cc2ccccc2Br)[C@H](/C=C/c2ccccc2)[C@H](Cc2ccccc2)O1 (stereo not given in full),-0.579,-1.58,-0.137,-0.0755,-0.412,-0.176,-0.291,-0.169,-0.631,-0.0462,-0.403,0.0873 (inactive),-0.236,-0.198,0.0397,0.203,-0.195,-0.435,-0.77,-0.0737

# Source: PubChem BioAssay
